Screening data deposited in PubChem by several laboratories.
ADAM10 inh: ADAM10 inhibition, QFRET primary screen; O14672; recombinant ADAM10, EDANS/DABCYL FRET peptide cleavage, 3 h; inhibition, % at 7 µM; actives 0.62% (n = 370,000);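 active = inhibition above a per-campaign cutoff equal to the mean of compounds falling between control-based bounds plus 3 SD, cut at about 20% in these data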;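 also: 0% = DMSO wells while the 100% control is not disclosed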
KLK7 zymogen act: activators of human kallikrein-7 zymogen | purified proKLK7, EDANS-DABCYL substrate fluorescence; 100% is mature enzyme control, 0% vehicle | activation, % at 7 µM | actives 0.9% (n = 370,000) | AID 652039;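 active = activation above the mean of all tested compounds plus 3 SD, computed per campaign excluding outliers beyond control limits, cut at about 13% in these data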
ADAM17 inh: inhibits human ADAM17 | actives 0.83% (n = 370,000) | AID 720648 | recombinant ADAM17, EDANS/DABCYL FRET peptide cleavage | P78536 | inhibition, % at 6.95 µM;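 active = inhibition above the mean of compounds lying between control limits plus 3 SD, set per campaign, cut at about 8.5% in these data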;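 also: 0% = DMSO-only wells as the low control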
GRIN3A LBD mod: NR3A (human) ligand-binding domain modulation. AID 1259313. Tm shift relative to glycine control, % at 25 µM. NR3A LBD differential scanning fluorimetry, Tm shift; 0% = protein alone, 100% = glycine-bound protein. actives 2.5% (n = 340,000);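 active = melting temperature shift of at least 10% of the positive control shift, at one fixed dose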
AHR activator: human AHR activation. P35869. AID 2796. activation, % at 5 µM. actives 2.5% (n = 320,000). AHR-responsive luciferase reporter cells, luminescence; in the data active = activation above about 47%;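 also: 0% = vehicle wells and 100% = reference agonist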
Target sequence (P35869 whole entry, looked up): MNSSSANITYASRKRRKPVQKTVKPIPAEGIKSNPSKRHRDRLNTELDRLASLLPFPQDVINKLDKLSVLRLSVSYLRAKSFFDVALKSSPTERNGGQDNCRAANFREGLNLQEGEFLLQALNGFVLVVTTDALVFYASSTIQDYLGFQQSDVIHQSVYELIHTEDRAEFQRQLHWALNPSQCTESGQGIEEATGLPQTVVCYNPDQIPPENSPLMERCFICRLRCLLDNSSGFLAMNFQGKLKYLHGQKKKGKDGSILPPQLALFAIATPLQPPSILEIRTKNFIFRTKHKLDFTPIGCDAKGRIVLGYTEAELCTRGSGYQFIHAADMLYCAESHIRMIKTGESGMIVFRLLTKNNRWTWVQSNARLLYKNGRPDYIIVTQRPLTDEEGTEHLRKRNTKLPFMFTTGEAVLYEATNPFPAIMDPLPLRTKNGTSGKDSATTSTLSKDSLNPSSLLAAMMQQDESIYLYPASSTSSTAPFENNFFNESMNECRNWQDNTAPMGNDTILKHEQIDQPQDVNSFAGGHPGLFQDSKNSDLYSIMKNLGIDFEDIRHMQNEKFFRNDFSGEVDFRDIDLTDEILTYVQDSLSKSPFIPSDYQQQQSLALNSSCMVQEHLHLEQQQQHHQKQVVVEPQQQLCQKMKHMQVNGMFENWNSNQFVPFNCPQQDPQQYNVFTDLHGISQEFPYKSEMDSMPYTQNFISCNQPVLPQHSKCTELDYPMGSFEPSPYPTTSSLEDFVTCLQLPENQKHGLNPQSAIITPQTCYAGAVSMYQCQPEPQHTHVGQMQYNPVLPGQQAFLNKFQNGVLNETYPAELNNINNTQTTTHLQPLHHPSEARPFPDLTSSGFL
rCAG binder: binds r(CAG) RNA repeats; r(CAG) RNA repeat, TO-PRO-1 dye displacement fluorescence; inhibition, % at 3 µM; actives 1.3% (n = 370,000);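 active = inhibition above the plate cutoff, the mean of all test compounds on that plate plus 3 SD, cut at about 35% in these data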;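 also: 0% = DMSO alone and 100% = 100 µM mitoxantrone as full dye displacement; higher means more dye released from RNA so lower well fluorescence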
rCAG bind conf: r(CAG) RNA repeat binding, confirmation | AID 652065 | actives 70% (n = 4,300) | shares compounds with rCAG binder | inhibition, % at 3 µM | TO-PRO-1 dye displacement fluorescence;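 active = inhibition above a per-plate cutoff, the mean inhibition of sample wells plus 3 SD, cut at about 35% in these data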;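 also: loss of TO-PRO-1 fluorescence as compound displaces dye from 1x1 AA loop RNA; 0% = DMSO only wells and 100% = 100 µM mitoxantrone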
DNA CAG counter: counter-screen for rCAG RNA binders: DNA CAG dye complex inhibitors; inhibition, % at 3 µM; actives 94% (n = 4,300); shares compounds with rCAG binder; AID 652068; d(CAG) DNA oligo TO-PRO-1 dye displacement, fluorescence;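 active = inhibition above its plate's cutoff, the mean test-well inhibition plus 3 SD, cut at about 4.8% in these data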;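 also: 0% = DNA dye mix with DMSO and 100% = 100 µM mitoxantrone; hits displace the dye from DNA and so lower well fluorescence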
dCAG dye DR: DNA CAG dye complex inhibition, dose response counter-screen | shares compounds with rCAG binder | DNA CAG/GTC duplex TO-PRO-1 dye displacement fluorescence | IC50, µM | actives 20% (n = 250); in the data active = IC50 below about 10 µM
Numbers without * were called inactive; i = inactive; . = not tested or not shown. Hits are enriched below; roughly 7% of the tested compounds scored in any of these assays.

SMILES | ADAM10 inh | KLK7 zymogen act | ADAM17 inh | GRIN3A LBD mod | AHR activator | rCAG binder | rCAG bind conf | DNA CAG counter | others
O=C(CSc1nnnn1-c1cccc2ccccc12)NC(C(=O)O)(c1ccccc1)c1ccccc1 | 4 | 0 | 1 | -1 | 0 | 46* | 36* | 10*
CCCC[C@H]1C2CC(OC(=O)Nc3ccc(Cl)cc3)C(C2)[C@H]2CCCCN21 (stereo not given in full) | -6 | 0 | -3 | . | . | 3 | . | .
O=c1[nH]n2c(=O)c3c([nH]c2c1N=Nc1cccc(Cl)c1)CCC3 | 20 | 0 | 8 | 6 | 1 | 85* | 73* | 31* | dCAG dye DR=8.4*
N#C/C(=N\Nc1ccc(Cl)c(Cl)c1)C(=O)C1CC1 | -90 | 0 | -33 | 12* | 2 | 52* | 55* | 17*
CCOC(=O)c1nn(-c2ccccc2)c(=O)c(C#N)c1C | -22 | -2 | -10 | 0 | 2 | -5 | . | .
CC(=O)OC(C)C1C2=C(C(=O)CC1(C)O)C(=O)c1c(ccc(-c3ccc4c(c3O)C(=O)C3=C(C4=O)C(C(C)OC(C)=O)C(C)(O)CC3=O)c1O)C2=O (stereo not given) | -6 | 1 | 1 | -1 | . | 59* | 67* | 34* | dCAG dye DR=8*
O=[N+]([O-])c1ccc2nc(NS(=O)(=O)c3ccccc3[N+](=O)[O-])sc2c1 | 14 | 0 | 4 | 14* | 10 | 41* | 39* | 12*
CC(=O)c1c(C)[nH]c2ccccc2c1=O | 6 | 0 | 1 | 0 | 1 | 0 | . | .
COc1ccc(CC(=O)N2CCC(c3ccccc3)C2)cc1 (stereo not given) | 4 | 0 | 2 | 0 | 3 | -2 | . | .
COc1cc2cc3c(N)c(C(=O)Nc4sc(C)c(C)c4C#N)sc3nc2cc1OC | i | -30 | -256 | 19* | 4 | 53* | 61* | 31*
O=C(O)c1cc([N+](=O)[O-])ccc1NCCCc1ccccc1 | 11 | 0 | 2 | -13 | 0 | 37* | 31 | 6.5*
CCOC(=O)C(C(=O)OCC)N(C#N)c1nc(OC)nc(N(C)C)n1 | -7 | -1 | -5 | 4 | -2 | 0 | . | .
CCOC(=O)c1sc(N/N=C/c2cc(Br)c(O)c(OC)c2)nc1C | -17 | -1 | -11 | 14* | 67* | 48* | 38* | 17*
O=C(O)c1cccc(NC(=S)N/N=C/c2ccccc2OCc2cccc(Br)c2)c1 | -4 | 0 | -3 | -12 | . | 77* | 79* | 45*
CC(C)c1cc(C(C)C)c(S(=O)(=O)N2CCC(C(=O)NCc3cccs3)CC2)c(C(C)C)c1 | 4 | 0 | -1 | . | . | 6 | . | .
Cc1ccc(F)c(S(=O)(=O)NC(=O)C2(C)CCN2C(=O)C2(c3ccc(Cl)cc3)CC2)c1 (stereo not given) | -1 | 0 | -5 | . | . | 36* | 35* | 7.6*
N=c1c(C(=O)NC2CCCC2)cc2c(=O)n3ccccc3nc2n1CCN1CCOCC1 | i | 3 | -264 | -2 | 13 | -7 | . | .
CCCOc1ccc(-c2cc(C(F)(F)F)c(C#N)c(SCC(=O)O)n2)cc1 | -130 | -2 | -46 | -9 | 5 | 21 | . | .
CCOc1ccc(-n2c(SC/C=C/c3ccccc3)nnc2-c2cccs2)cc1 | 15 | 0 | 7 | . | . | 6 | . | .
COc1cc2[nH]c(=S)nc(Nc3ccc(NC(C)=O)cc3)c2cc1OC | -331 | 0 | -105 | -7 | 5 | 37* | 8 | 6.4*
O=C(O)CN1C(=O)/C(=C/c2ccccc2Cl)Oc2ccccc21 | -375 | 9 | -167 | 1 | 8 | 39* | 35* | 7.3*
CC(C)N(Cc1nc(-c2ccc(Cl)cc2)no1)C(=O)C(c1ccccc1)c1ccccc1 | 3 | 0 | 2 | 1 | -6 | -1 | . | .
CCCn1c(C)cc(/C=C(\C#N)C(=O)OCC(=O)Nc2ccc(OC)c(Cl)c2)c1C | -3 | -4 | -4 | 0 | -3 | 9 | . | .
CCN=C1NC(c2ccc(Cl)cc2)C(C(=O)OC)=C(C)N1Cc1cccc(C(F)(F)F)c1 (stereo not given) | -5 | 0 | -5 | . | . | 6 | . | .
COc1ccccc1/C=C1\SC(=S)N(NS(=O)(=O)c2ccccc2)C1=O | 7 | 0 | 3 | -7 | 1 | 69* | 69* | 22*
SMILES | ADAM10 inh | KLK7 zymogen act | ADAM17 inh | GRIN3A LBD mod | AHR activator | rCAG binder | rCAG bind conf | DNA CAG counter | others
Cc1c(O)nc(SCC(=O)Nc2ccc3c4c(cccc24)CC3)n(-c2ccc(F)cc2)c1=O | -13 | -1 | -5 | -1 | 8 | 46* | 30 | 8.3*
Cc1ccc(-n2c(Cc3cccs3)nnc2SCC(=O)Nc2ccc(S(N)(=O)=O)cc2)cc1 | 9 | 0 | 0 | -1 | 3 | 9 | . | .
COc1cccc(C=NNc2nnc(NN=Cc3cccc(OC)c3OC)c3ccccc23)c1OC | -13 | -1 | 0 | -6 | . | 5 | . | .
COc1ccc(CN2CCC(CNC(=O)Nc3ccc(C)c(F)c3)CC2)cc1 | 3 | 0 | 1 | . | . | 5 | . | .
CCCN1C(=O)c2ccc(C(=O)Nc3ccccc3C(=O)O)cc2C1=O | -13 | 0 | -1 | -14 | 3 | 54* | 36* | 7.0*
Cc1ccc2nc(N3C(=O)C(O)=C(C(=O)c4ccc(C)o4)C3c3cccc(O)c3)sc2c1 (stereo not given) | -1 | 1 | -1 | -2 | 4 | 70* | 69* | 33*
CCCC(C(=O)Nc1ccc(S(=O)(=O)Nc2nccs2)cc1)c1ccccc1 (stereo not given) | -9 | 1 | 7 | 0 | . | 49* | 36* | 9.7*
CCCn1nc(C(=O)NNC(=O)CSC(C)C(=O)Nc2cc(C)on2)c2ccccc2c1=O (stereo not given) | -11 | 0 | 1 | -1 | 0 | -1 | . | .
COc1ccc(N2C(=O)c3n[nH]c(C(C)C)c3C2c2ccc(C)cc2)cc1 (stereo not given) | -8 | 0 | -3 | . | . | 0 | . | .
CC1CCCCN1S(=O)(=O)c1cc2c(=O)nc3ccccn3c2cc1Cl (stereo not given) | -3 | 1 | -1 | . | . | 4 | . | .
CCN1Cc2nnn(Cc3ccccc3)c2-c2cc(N3CCCC3)ccc2S1(=O)=O | -40 | -1 | -12 | . | . | 6 | . | .
COC(=O)c1cc(S(=O)(=O)NCC2CCN(C(=O)C(=O)c3cccs3)CC2)cs1 | -2 | 0 | -6 | . | . | 4 | . | .
Cc1cc(NS(=O)(=O)c2ccc(NC(=O)CCCOc3ccccc3C)cc2)no1 | 15 | 0 | 0 | 2 | 0 | 38* | 34 | 8.8*
